# Bioassay records from PubChem.
# KCNQ2 block – KCNQ2 (rat) channel inhibition | B-score at 10 µM | CHO-K1 KCNQ2, FluxOR thallium flux, 20 min; active compounds read low | AID 2156 | 310,000 tested, 1.1% active;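 active means fluorescence ratio B-score at most minus 3 library SDs, with starting brightness B-score within 2 library SDs, cut at about -5.5 in these data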
# Target sequence (O88943 whole entry, looked up): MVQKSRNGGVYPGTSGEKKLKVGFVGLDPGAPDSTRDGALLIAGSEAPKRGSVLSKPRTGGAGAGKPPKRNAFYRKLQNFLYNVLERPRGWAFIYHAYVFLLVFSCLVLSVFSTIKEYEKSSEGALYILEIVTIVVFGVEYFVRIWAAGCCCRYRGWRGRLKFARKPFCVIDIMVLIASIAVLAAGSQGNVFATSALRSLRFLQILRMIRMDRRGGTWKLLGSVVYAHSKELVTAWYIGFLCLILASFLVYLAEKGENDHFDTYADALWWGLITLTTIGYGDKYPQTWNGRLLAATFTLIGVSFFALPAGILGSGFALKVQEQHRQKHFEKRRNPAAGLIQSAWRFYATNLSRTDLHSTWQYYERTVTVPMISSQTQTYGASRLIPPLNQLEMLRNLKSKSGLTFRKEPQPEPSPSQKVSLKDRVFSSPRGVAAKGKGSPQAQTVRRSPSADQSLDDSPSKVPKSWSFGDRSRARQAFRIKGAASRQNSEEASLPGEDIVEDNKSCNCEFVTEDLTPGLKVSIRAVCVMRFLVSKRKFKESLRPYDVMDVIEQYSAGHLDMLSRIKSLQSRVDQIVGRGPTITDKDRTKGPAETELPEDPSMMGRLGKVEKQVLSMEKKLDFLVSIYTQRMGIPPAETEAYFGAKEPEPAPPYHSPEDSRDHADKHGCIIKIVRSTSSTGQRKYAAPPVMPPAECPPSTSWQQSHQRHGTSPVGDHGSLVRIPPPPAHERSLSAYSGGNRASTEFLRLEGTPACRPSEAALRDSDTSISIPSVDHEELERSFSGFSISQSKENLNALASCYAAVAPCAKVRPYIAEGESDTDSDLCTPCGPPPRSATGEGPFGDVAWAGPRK
# KCNQ2 pot – potentiators of rat KCNQ2 potassium channel; CHO-K1 KCNQ2, FluxOR thallium flux fluorescence; active compounds read high; 310,000 tested, 0.54% active; AID 2239; O88943; B-score at 10 µM;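 active means fluorescence ratio B-score at least 3 SD of library B-scores, with initial fluorescence B-score within 3 of them, cut at about 5.3 in these data; same plate scores as AID 2156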;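 further: B-score of peak minus minimum over baseline fluorescence ratio after K+ and Tl+ stimulus; positive B-score means potentiation of KCNQ2 with more thallium influx and brighter signal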
# Numbers stand for hits; i = inactive; nt = no result shown. Compounds with a hit are over-represented: about 1.6% of the library has one in this group of screens.
SMILES,KCNQ2 block,KCNQ2 pot
N#C/C(=C\c1ccc[nH]1)C(=O)Nc1ccccc1[N+](=O)[O-],i,nt
Cc1ccc(C(=O)Nc2ccccc2C(=O)N2CC3(C)CC2CC(C)(C)C3)cc1 (configuration not stated),-6.1,i
O=C(Nc1ccccc1Cl)c1cc2ccccc2o/c1=N\O,-5.6,i
O=C(C1=C[C@H](C2CCCCC2)C[C@H](OCc2ccc(CO)cc2)O1)N1CCOCC1,i,nt
O=C(OCc1nnc(-c2ccc(Cl)cc2)o1)c1ccncc1,i,nt
CCOC(=O)c1ccc(NC(=S)NCCc2ccc(F)cc2)cc1,i,i
CCOC(=O)COc1ccccc1C1Nc2ccccc2C(=O)N1c1cccc(Cl)c1 (configuration not stated),i,nt
c1ccc(-c2c(-c3ccccc3)n(Cc3ccco3)c3ncnc(NCCCn4ccnc4)c23)cc1,-10.7,i
CN(c1ccccc1)S(=O)(=O)c1cccc(NC(=O)CC(C)(C)C)c1,i,i
CC(C)OC(=O)/C(=C\c1cccc2ccccc12)NC(=O)c1ccccc1,i,nt
COc1ccc(C(CNC(=O)COc2ccccc2C)N2CCCC2)cc1 (configuration not stated),i,nt
O=C(O)Cn1c(=O)c2c3c(sc2n(Cc2ccccc2F)c1=O)CCCC3,-6.2,i
Cc1ccc(S(=O)(=O)c2c(C)cc(C)nc2Oc2cccc(C)c2C)cc1,i,nt
O=C(CSc1nc(C(F)(F)F)cc(=O)[nH]1)N1CCCC1,i,i
CC(C)(C)c1ccc(C(=O)NC(=S)N2CCCC2)cc1,i,i
CCOC(=O)c1c(NC(=S)NCCc2ccccc2)sc2c1CC(C(C)C)OC2 (configuration not stated),i,7.54
CCc1ccc(Nc2n[n+](C)c(-c3ccncc3)s2)cc1,i,nt
CCCCN(CC)C(=O)c1cccc(Cl)c1,i,i
CCOC(=O)N1CCC(N(CCCOC)C(=O)Nc2cccc(OC)c2)CC1,i,nt
O=C(OCC(=O)N(C1CCCCC1)C1CCCCC1)c1ccc(O)cc1,i,i
CC1(C)C(=O)NCCN1C(=O)CC1C(=O)NCCN1Cc1cccc(C(F)(F)F)c1 (configuration not stated),i,nt
COc1ccc(C2/C=C\CN(C(=O)Nc3ccccc3-c3ccccc3)CC(=O)N2Cc2ccc(F)cc2)cc1 (configuration not stated),-6.4,i
CCOc1ccc(NC(=S)Nc2cc(OC)c(Cl)cc2OC)cc1,i,nt
CCS(=O)(=O)c1ncc(Cl)c(C(=O)Nc2ccc(S(=O)(=O)N(C)c3ccccc3)cc2)n1,i,nt
Cc1cccc(C)c1NC(=O)CNC(=O)c1cccnc1,i,i
SMILES,KCNQ2 block,KCNQ2 pot
O=C(c1cc([N+](=O)[O-])ccc1Cl)N1CCN(c2ccc(F)cc2)CC1,i,i
COc1ccc(C(=O)c2c(C)c3cc(C)ccc3n2CC(O)CN2CCOCC2)cc1 (configuration not stated),i,nt
COc1ccc(OC)c(NC(=O)CCN2C(=O)c3cccc([N+](=O)[O-])c3C2=O)c1,i,nt
COc1ccccc1N(CC1CO1)S(=O)(=O)c1ccc(C)cc1 (configuration not stated),i,nt
O=C(/C=C/c1cccnc1)c1ccccc1O,-5.9,i
Cc1nnc(SC(C)C(=O)Nc2ccc(Cl)cn2)n1Cc1ccccc1 (configuration not stated),-6.15,i
Cc1ccc(S(N)(=O)=O)cc1NC(=O)C1CC2CCC1C2 (configuration not stated),i,nt
O=C(N/N=C/c1ccc(O)cc1)Nc1cccc2nsnc12,i,nt
CCC(C)n1c(=S)[nH]c2c(sc3ccc([N+](=O)[O-])cc32)c1=O (configuration not stated),i,25.1
O=C(NCC1COc2ccccc2O1)c1ccc(Br)s1 (configuration not stated),-6.2,i
Nc1ccc(O)c2ccccc12,i,i
Cc1ccc(CN2CCN(C/C(Cl)=C/c3ccccc3)CC2CCO)o1 (configuration not stated),i,i
CCc1nc(Sc2nnnn2-c2ccccc2)c2c3c(sc2n1)CCCC3,-5.9,i
O=C(OCn1ncc(Br)c(Br)c1=O)c1ccccc1Cl,i,nt
COc1cc(NC(=O)CCc2nnc3ccc(N4CCC5(CC4)OCCO5)nn23)cc(OC)c1,i,i
COc1cc(NC(=O)C(=O)NNC(=O)C2CCCCC2)c(OC)cc1Cl,i,9.8
CCn1c2c(c(=N)c3c1CCC3)CCCC2,i,i
O=C(COc1ccc(-c2nnc(N3CCCCC3)c3ccccc23)cc1)N1CCCCC1,i,nt
COCCN(C(=O)c1ccc(OCC(C)C)cc1)c1c(N)n(Cc2ccccc2)c(=O)[nH]c1=O,i,nt
COc1ccccc1C(N)=S,i,i
Cc1cc(C)n(-c2nc3ccccc3nc2N2CCC(C)CC2)n1,-6.76,i
CCCC[C@@H]1CNCCN1CCc1cccc2ccccc12,i,nt
CCn1c(SCc2ccccc2Cl)nc2ccccc21,-6.6,i
CCCCNC(=O)CNC(=S)N(Cc1ccccc1F)C1CCCCC1,-6.85,i
O=C(Nc1ccnn1C1CCN(Cc2ccc(O)c(Cl)c2)CC1)C1CCCC1,i,nt
Cc1ccc2[nH]c3c(N4CCN(Cc5ccccc5)CC4)ncnc3c2c1,i,nt
O=C(Nc1nc(=S)ss1)c1ccc(Cl)cc1Cl,i,17.1
Cc1ccc(-n2nnnc2SCC(=O)NC2CCCc3ccccc32)c(C)c1 (configuration not stated),-6.5,i
